The list is not random: actives were taken first. Their share in the collection is about 19%.
TDP1 cell CPT = growth inhibition of DT40 Tdp1-/-;hTDP1 cells with camptothecin (screen for TDP1 inhibitors); AID 686979; hit rate 12% among 420,000; chicken DT40 Tdp1-/-;hTDP1 cells + 20 nM CPT, ATP luminescence, 48 h; Potency, µM (titrated, usually from 46.2 µM), without a hit: at the highest dose activity change, negative = growth inhibition, most hits filed as inhibitors; note: nearly all actives have a fitted effect of over 55% in size
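Cell growth measured by CellTiter-Glo luminescence after a minimum 48 h, 37 C compound exposure with 20 nM CPT in Tdp1-knockout DT40 cells stably expressing hTDP1, seeded 400/well; qHTS titration format.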
KB-V1 cytotox = kills drug-selected multidrug resistant KB-V1 cells. hit rate 3.4% among 400,000. KB-V1 MDR cells viability, CellTiter-Glo, 72 h. AID 1347076. Potency, µM (doses to about 46.1 µM), usual class: cytotoxic; note: nearly all actives have a fitted effect of over 60% in size
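Drug-selected KB-V1 cells, grown in DMEM lacking phenol red with 10% FBS, receive compound titrations; after three days at 37 degrees C, surviving cell ATP is quantified by CellTiter-Glo luminescence and responses normalized and curve-fitted.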
HT1080NT lethal = kills 2HG-producing HT-1080-NT fibrosarcoma cells | hit rate 1.6% among 360,000 | HT-1080-NT fibrosarcoma viability, CellTiter-Glo ATP luminescence, 48 h | Potency, µM (highest dose often 46.1 µM), inactives show top-dose activity, negative = less viability, usual class: cytotoxic;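 note: NT is the 2HG producing partner of a matched IDH1 knockdown line; 0% = DMSO-treated cells and -100% = media-only wells without cells; nearly all actives have a fitted effect of over 55% in size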
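Viability by CellTiter-Glo luminescence after 48 h compound exposure at 37C of HT-1080-NT cells (750/well, RPMI, 5% FBS). % activity scaled between DMSO wells and medium-only wells, then curve-fitted and categorized by curve class.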
HT1080 IDH1KD tx = kills HT-1080 cells with IDH1 knockdown | Potency, µM (series often up to 46.1 µM), for the others: at the highest dose activity, negative = toxicity, actives largely listed as cytotoxic | HT-1080 IDH1 knockdown viability, ATP luminescence, 48 h | AID 686971 | hit rate 2% among 360,000;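 note: 0% = DMSO wells and -100% = cell-free medium wells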
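CellTiter-Glo luminescence after 48 h compound exposure at 37 degrees C of IDH1-knockdown HT-1080 cells in 5% FBS RPMI. %Activity scaled between DMSO wells and cell-free media wells, with curves fitted and assigned curve classes.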
KB-3-1 cytotox = kills parental KB-3-1 adenocarcinoma cells; KB-3-1 viability, CellTiter-Glo ATP luminescence, 72 h; Potency, µM (series often up to 46.1 µM), usual class: cytotoxic; hit rate 1.4% among 400,000; note: nearly all actives have a fitted effect of over 60% in size
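KB-3-1 cells, DMEM (no phenol red) + 10% FBS; compound by pin transfer, 72 h, 37 °C. Readout: CellTiter-Glo luminescence after 10 min. Data normalized, curve-fitted.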
TDP1 cell noCPT = qHTS for Inhibitors of human tyrosyl-DNA phosphodiesterase 1 (TDP1): qHTS in cells in absence of CPT; DT40 Tdp1-/- hTDP1 cells, no CPT, ATP luminescence, 48 h; Potency, µM (series often up to 46.2 µM), for inactives: at the highest dose activity change, negative = growth inhibition, actives largely listed as inhibitors; hit rate 15% among 420,000; note: nearly all actives have a fitted effect of over 55% in size
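Seeded 400 DT40-hTDP1 cells/well (vehicle DMSO, no 20 nM CPT); pinned compounds; ≥48 hr at 37 °C; CellTiter-Glo luminescence as viability measure.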
Starred values were filed as active, the others as inactive; i = inactive; ? = inconclusive; / = not tested or not shown; [ ] = remark or other dose. Calls come from the whole dose curve; as a rule, active = well fitted curve in the direction sought with a large enough effect; inconclusive = small, poorly fitted or top-dose-only effect, or another doubt; inactive = no such curve, though single readings can be large; an effect the other way counts as inactive or inconclusive. Unless noted, % is set by controls: 0 for no effect and ±100 for the full control effect; potency is the fitted concentration of half-maximal effect.

SMILES	TDP1 cell CPT	KB-V1 cytotox	HT1080NT lethal	HT1080 IDH1KD tx	KB-3-1 cytotox	TDP1 cell noCPT
CCN1CCN(c2nc3c(C)cccn3c(=O)c2/C=C(\C#N)C(=O)NCCOC)CC1	6.6%	i	4.4%	-0.9%	?	18.2%
Clc1ccc(NCc2nc3ccccc3n2CCOc2ccccc2)cc1	13µM*	i	/	/	i	20.6µM*
O=P(O)(O)OC[C@H]1O[C@](O)(COP(=O)(O)O)[C@@H](O)[C@@H]1O	7.0%	/	/	/	/	-4.5%
Cc1ccc(NNC(=O)CCc2ccccc2)c(C)c1	-6.8%	i	?	25.9µM*	i	-2.6%
COc1ccc(-c2nnc3c4ccccc4c(C)nn23)cc1	?	3.66µM*	?	?	i	18.4µM*
COCCCN1C(=O)c2[nH]nc(-c3ccccc3O)c2C1c1cccc(Cl)c1 (stereo unspecified)	20.6µM*	20.6µM*	25.9µM*	?	8.2µM*	2.91µM*
CN1CCC(N2CCN(C3CN(C4CCCC4)S(=O)(=O)C3)CC2)CC1 (stereo unspecified)	-0.6%	?	18.3%	21.6%	i	1.4%
Cc1cc(/C=C(\C#N)C(=O)O)c(C)n1CC1CCCO1 (stereo unspecified)	?	i	17.4%	-0.8%	i	20.6µM*
COc1cc(OC)c2c(-c3cccc(-c4ccc(OC(F)(F)F)cc4)c3)cc(=O)oc2c1	?	i	5.5%	4.6%	i	?
COc1cccc(Nc2nnc(SCc3nc4ccccc4s3)s2)c1	?	?	-12.9%	-3.5%	i	?
CCOC(=O)c1c(NC(=O)CN2CCOCC2)sc2c1CC(C)(C)OC2	?	i	2.3%	7.3%	i	?
COc1ccc(S(=O)(=O)N2CCC(C(=O)NCCC(=O)Nc3nccs3)CC2)cc1	-9.3%	i	-3.8%	2.8%	i	8.0%
CC(=NNC(=S)N1CC2CCC(CC2)C1)c1cccc(C)n1	0.0103µM*	?	-21.4%	?	?	0.0206µM*
Cc1ccc(CNC(=O)c2ccc3c(c2)nc(C)n3-c2cc(C)cc(C)c2)cc1	?	i	/	/	i	?
C/C=C(/CC[C@@H](C)[C@H]1CC[C@H]2C3=CC[C@H]4[C@H](C)[C@@H](O)CC[C@]4(C)[C@H]3CC[C@]12C)C(C)C	-5.6%	/	/	/	/	-20.7%
COc1cc2c(cc1OC)C1=C(C#N)CC/C(=N\S(=O)(=O)c3cccc(Cl)c3)N1CC2	-20.3%	16.4µM*	-13.8%	?	?	-9.3%
Cc1ccccc1-n1c(C)cc(/C=C(\C#N)C(=O)NCC2CCCO2)c1C (stereo unspecified)	?	i	0.1%	-6.6%	i	11.6µM*
OC1(c2cccnc2)CCN(Cc2ccc3c(c2)CN(Cc2ccsc2)CCO3)CC1	8.9%[9.04 µM]	/	/	/	/	-22.7%
COc1ccc(-c2c3c(nc4sc(C(=O)Nc5ccc(F)cc5)c(N)c24)CC(C)(C)CC3=O)cc1	?	i	/	/	i	14.6µM*
Cc1cc(C)nc(N/C(=N\S(=O)(=O)Cc2ccccc2)Nc2ccc(F)c(Cl)c2)n1	18.4µM*	i	4.1%	10.9%	i	25.9µM*
CCc1ccccc1NC(=O)Nc1nnc(N(C)Cc2ccccc2)s1	?	i	/	/	i	?
O=C(Nc1nnc(S(=O)(=O)N2CCc3ccccc32)s1)c1cccc(Cl)c1	20.6µM*	?	/	/	i	20.6µM*
CCOC(=O)C1=C(Cn2cnc3ccccc32)NC(=O)NC1c1cc(C)ccc1C (stereo unspecified)	25.9µM*	?	?	?	i	23.1µM*
O=C1CCCc2nc(N3CCc4ccccc43)ncc21	-28.3%	i	-0.7%	7.8%	i	-25.7%

Compound activity (PubChem)
